From PubChem BioAssay (NCI)
Values joined by “and” are separate entries in the source; they are usually repeats but may differ in a detail not shown here. Equal values may be shown once. The panel holds about 83,000 compounds, 20% with a hit somewhere; the sample as a whole holds those more often.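 The test compound was applied at a single concentration to cells in 96-well plates for 48 hours, and percent growth was recorded.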 Active and inactive are the calls of the source. The calls were made as follows: active = growth percent below 10; inactive = the rest.

Tested on: SK-MEL-2 melanoma
Test: NCI-60 one-dose screen, 48 h (100 = growth as untreated, 0 = no growth, -100 = all killed)
Settings: 10 µM unless noted

SMILES	growth
Cn1c(-c2ccccc2)cc(=O)cc1-c1ccccc1	10.8% (inactive)
O=C1C2=C(Nc3cc(Cl)ccc3N2)OC1c1c[nH]c2ccc(COc3ccccc3)cc12 (stereo not drawn)	86.7% (inactive)
COc1ccc(S(=O)(=O)c2ccc(F)cc2)cc1	99% (inactive)
CCOP(=O)(OCC)/C(C#N)=C/c1c(C)[nH]c2ccccc12	99.2% (inactive)
COc1ccc(CCNC(=S)NN)cc1OC	118% (inactive)
CS(=O)(=O)OCC1NC(=O)C(COS(C)(=O)=O)NC1=O (stereo not drawn)	75.4% (inactive) and 89.1% (inactive)
COc1cc(NCCCCCCCNC(C)C)c2nccc(C)c2c1	103% (inactive) and 126% (inactive)
N=c1sc2ccccc2n1CC(=O)O	95.4% (inactive)
O=C1C=CC(=O)N1Cc1ccco1	28.8% (inactive)
N=C(N)N1CCc2ccccc2C1	128% (inactive)
Cc1ccc(C(=O)c2ccc(C)cc2)cc1	98.5% (inactive) and 98.1% (inactive)
COC(=O)c1ccccc1Cl	108% (inactive)
O=C(Nc1ccccc1)OCC(CN1CCCCC1)OC(=O)Nc1ccccc1 (stereo not drawn)	85.6% (inactive) and 108% (inactive)
N=C(N=C(N)N)N1CCOCC1	111% (inactive) and 99.2% (inactive)
Cc1cc2nc3ccc(=[N+](C)C)cc-3sc2cc1N	-33.5% (active) and 20.3% (inactive)
O=C1C=CC(n2cc(F)c(=O)[nH]c2=O)O1 (stereo not drawn)	109% (inactive)
O=C1CCC(=O)N1CC1CC2CCC1C2 (stereo not drawn)	97.5% (inactive) and 111% (inactive)
NCCSSC/C=C\CSSCCN	113% (inactive)
COC(=O)c1nc(N)nc(C(=O)OC)c1C(=O)c1cccc2ccccc12	106% (inactive)
COc1ccc(COC=O)cc1	108% (inactive)

SMILES	growth
CCCCNC(=O)c1ccccc1C	100% (inactive)
CC(=O)c1cccc(OC(=O)c2ccccc2)c1	88.9% (inactive)
CCNC1=CC(=O)c2ncccc2C1=O	26.9% (inactive)
O=C(/C=C/C=C/c1ccc2c(c1)OCO2)N1CCCCC1	128% (inactive) and 57.5% (inactive)
CCN(CC)Cc1cc2[nH]c3c4ccc(Cl)cc4ncc3c2cc1OC	160% (inactive) and 97.9% (inactive)
C/C=C/C(=O)OCCCCCCCCCCCC	94.3% (inactive)
COc1ccc(CCn2cnn3c(=O)c4ccccc4nc3c2=O)cc1OC	107% (inactive) and 118% (inactive)
N#Cc1c[nH]n2ccnc12	105% (inactive)
NC1=NC(c2ccccc2)N=C(Nc2ccccc2)N1 (stereo not drawn)	100% (inactive) and 84.3% (inactive)
Cc1nc(Nc2ccc(Cl)cc2)c2cnn(-c3ccccc3)c2n1	100% (inactive)
CC(C)(C)C1=CC(=O)C(C(C)(C)C)=CC1=O	95.2% (inactive) and 94.5% (inactive)
CC1(C)OC(=O)C(=Cc2ccc(C#N)cc2)C(=O)O1	93.7% (inactive)
COC(=O)CCOc1ccccc1	84% (inactive)
Cc1cc(-c2ccc(N=Nc3c(C)nn(-c4ccc(S(=O)(=O)O)cc4)c3O)c(C)c2)ccc1N=Nc1ccc(O)c(C(=O)O)c1	73% (inactive)
OCc1ccccc1F	26.3% (inactive)
O=C(O)c1cc(=O)[nH]c(=O)[nH]1	111% (inactive) and 65.2% (inactive)
O=C(O)c1cccc(Br)c1	105% (inactive)
CCN(CC)C(CC(=O)c1ccccc1)C(=O)c1ccccc1 (stereo not drawn)	110% (inactive)
O=S(=O)(O)c1ccc2cc(O)ccc2c1	106% (inactive)

Tested on: EKVX NSCLC
Test: as above
Settings: 10 µM unless noted

SMILES	growth
Cn1c(-c2ccccc2)cc(=O)cc1-c1ccccc1	121% (inactive)
O=C1C2=C(Nc3cc(Cl)ccc3N2)OC1c1c[nH]c2ccc(COc3ccccc3)cc12 (stereo not drawn)	55% (inactive)
COc1ccc(S(=O)(=O)c2ccc(F)cc2)cc1	122% (inactive)
CCOP(=O)(OCC)/C(C#N)=C/c1c(C)[nH]c2ccccc12	97.4% (inactive)
COc1ccc(CCNC(=S)NN)cc1OC	103% (inactive)
CS(=O)(=O)OCC1NC(=O)C(COS(C)(=O)=O)NC1=O (stereo not drawn)	98.9% (inactive) and 89.2% (inactive)
COc1cc(NCCCCCCCNC(C)C)c2nccc(C)c2c1	82.9% (inactive) and 50.6% (inactive)
N=c1sc2ccccc2n1CC(=O)O	104% (inactive)
O=C1C=CC(=O)N1Cc1ccco1	103% (inactive)
N=C(N)N1CCc2ccccc2C1	66% (inactive) and 97% (inactive)
Cc1ccc(C(=O)c2ccc(C)cc2)cc1	92.6% (inactive) and 101% (inactive)
COC(=O)c1ccccc1Cl	99.9% (inactive)
O=C(Nc1ccccc1)OCC(CN1CCCCC1)OC(=O)Nc1ccccc1 (stereo not drawn)	82.5% (inactive)
N=C(N=C(N)N)N1CCOCC1	103% (inactive) and 105% (inactive)
Cc1cc2nc3ccc(=[N+](C)C)cc-3sc2cc1N	38.7% (inactive) and 24.3% (inactive)
O=C1C=CC(n2cc(F)c(=O)[nH]c2=O)O1 (stereo not drawn)	93.3% (inactive)
O=C1CCC(=O)N1CC1CC2CCC1C2 (stereo not drawn)	99% (inactive) and 83.1% (inactive)
NCCSSC/C=C\CSSCCN	123% (inactive)
COC(=O)c1nc(N)nc(C(=O)OC)c1C(=O)c1cccc2ccccc12	103% (inactive)
COc1ccc(COC=O)cc1	109% (inactive)

SMILES	growth
CCCCNC(=O)c1ccccc1C	94.9% (inactive)
CC(=O)c1cccc(OC(=O)c2ccccc2)c1	110% (inactive)
CCNC1=CC(=O)c2ncccc2C1=O	72.6% (inactive)
O=C(/C=C/C=C/c1ccc2c(c1)OCO2)N1CCCCC1	78.9% (inactive) and 95.9% (inactive)
CCN(CC)Cc1cc2[nH]c3c4ccc(Cl)cc4ncc3c2cc1OC	83.5% (inactive) and 75% (inactive)
C/C=C/C(=O)OCCCCCCCCCCCC	111% (inactive)
COc1ccc(CCn2cnn3c(=O)c4ccccc4nc3c2=O)cc1OC	106% (inactive)
N#Cc1c[nH]n2ccnc12	90.3% (inactive)
NC1=NC(c2ccccc2)N=C(Nc2ccccc2)N1 (stereo not drawn)	79.3% (inactive) and 90.5% (inactive)
Cc1nc(Nc2ccc(Cl)cc2)c2cnn(-c3ccccc3)c2n1	91.3% (inactive)
CC(C)(C)C1=CC(=O)C(C(C)(C)C)=CC1=O	97.6% (inactive) and 108% (inactive)
CC1(C)OC(=O)C(=Cc2ccc(C#N)cc2)C(=O)O1	102% (inactive)
COC(=O)CCOc1ccccc1	96.6% (inactive)
Cc1cc(-c2ccc(N=Nc3c(C)nn(-c4ccc(S(=O)(=O)O)cc4)c3O)c(C)c2)ccc1N=Nc1ccc(O)c(C(=O)O)c1	104% (inactive)
OCc1ccccc1F	110% (inactive)
O=C(O)c1cc(=O)[nH]c(=O)[nH]1	93.6% (inactive) and 115% (inactive)
O=C(O)c1cccc(Br)c1	105% (inactive) and 101% (inactive)
CCN(CC)C(CC(=O)c1ccccc1)C(=O)c1ccccc1 (stereo not drawn)	98.2% (inactive)
O=S(=O)(O)c1ccc2cc(O)ccc2c1	106% (inactive)
